PubChem BioAssay (NCI)
About 79,000 compounds went through this panel and 15% of them were active in at least one assay; those are over-represented in the sample as a whole. No stated cut-off is given here; in the data, active means growth inhibition above about 70%; inactive means the rest.

Assays:
[1] = NCI Yeast Anticancer Drug Screen. Data for the rad50 strain (AID 155);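 further: 0% = growth of vehicle-only cultures of the same strain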; conditions: S. cerevisiae rad50 strain growth inhibition; at 50.0 µM; hits give high values
Method in brief: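 Genetically altered yeast (DNA repair pathway); compound treatment; growth inhibition vs vehicle ctrl.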

[2] = NCI Yeast Anticancer Drug Screen. Data for the mec2-1 strain (AID 157); conditions: S. cerevisiae mec2-1 strain, at 50.0 µM, hits give high values
Method in brief: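 Compounds were applied to mec2-1 yeast cells. Their growth was then compared with that of vehicle-treated cultures to give growth inhibition.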

[3] = NCI Yeast Anticancer Drug Screen. Data for the sgs1 mgt1 strain (AID 161);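 further: 0% = growth of cultures given vehicle only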; conditions: S. cerevisiae sgs1 mgt1 strain, at 50.0 µM, hits give high values
Method in brief: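 Yeast cells carrying a defined DNA-repair defect were exposed to test compounds. Growth inhibition was measured relative to vehicle-treated controls.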

[4] = NCI Yeast Anticancer Drug Screen. Data for the cln2 rad14 strain (AID 165);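 further: 0% = growth equal to vehicle treated cultures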; conditions: S. cerevisiae cln2 rad14 strain, at 50.0 µM, hits give high values
Method in brief: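 Strain: cln2 rad14 yeast, altered in cell cycle control and DNA damage repair. Read-out: growth inhibition vs vehicle.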

[5] = NCI Yeast Anticancer Drug Screen. Data for the bub3 strain (AID 167); conditions: S. cerevisiae bub3 mutant strain, at 50.0 µM, hits give high values
Method in brief: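 Yeast carrying a defined mutation is treated with each compound, and growth is compared with that of vehicle-exposed cells to give inhibition.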

[6] = NCI Yeast Anticancer Drug Screen. Data for the mlh1 rad18 strain (AID 175); conditions: S. cerevisiae mlh1 rad18 strain growth inhibition; at 50.0 µM; hits give high values
Method in brief: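 A repair-deficient yeast strain is exposed to test compound, and growth is scored relative to vehicle-treated controls.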

Measured: growth inhibition

CC(C)c1ccc2c(c1)C=C1OC(=O)[C@]3(C)CCC[C@@]2(C)C13 (stereo partly specified)
inactive: [1] 35.1% | [2] 21.9% | [3] 54.2% | [4] 40% | [5] 26.4% | [6] 17.1%

CC(C)C1C(O)C23CCC4C(C)(CO)CCCC4(C)C2CC13 (stereo unspecified)
inactive: [1] -7.15% | [2] -6.85% | [3] -22.6% | [4] -15.4% | [5] -24.1% | [6] -8.75%

CC1=CC(=C2C=CC(=O)C=C2)C=C(C)N1C
inactive: [1] 5.6% | [2] -5.55% | [3] -8.05% | [4] -4.5% | [5] 2.4% | [6] -3.65%

O=C1OC(c2ccccc2)=N/C1=C/N1CCCC1C(=O)O (stereo unspecified)
inactive: [1] -1% | [2] 5.6% | [3] 15.9% | [4] 10.1% | [5] -4.4% | [6] -6.3%

CCCC(=O)C(N)Cc1ccccc1 (stereo unspecified)
inactive: [1] -3.8% | [2] -6.1% | [3] -6% | [4] 12.3% | [5] 12.2% | [6] -6.3%

CCOP(=O)(CCP(=O)(CCP(=O)(OCC)OCC)CCP(=O)(OCC)OCC)OCC
inactive: [1] -8.05% | [2] 2.5% | [3] -8.05% | [4] -30.2% | [5] -1.55% | [6] -9.2%

Cc1cc(-n2cnc3c(Cl)ncnc32)ccc1N
inactive: [1] 10.8% | [2] 5.3% | [3] 0.95% | [4] 5.05% | [5] 10.8% | [6] -9.1%

COC(=O)C(Cl)=C1CC1
inactive: [1] 5.7% | [2] 10.4% | [3] -6.95% | [4] 18.6% | [5] 6.25% | [6] -5.6%

Cc1cc(Cl)c(Cl)cc1NC(=O)c1ccc(Cl)cc1Cl
inactive: [1] 2.85% | [2] 6.9% | [3] 1.25% | [4] -0.95% | [5] -1.3% | [6] 17.6%

O=C1N2Cc3c4ccc5c3CN3C(=O)N6Cc7c(ccc(c7CN1C6(c1ccccc1)C23c1ccccc1)OCCOCCOc1cc(Br)c(Br)cc1OCCOCCO4)OCCOCCOc1cc(Br)c(Br)cc1OCCOCCO5 (stereo unspecified)
inactive: [1] -4.95% | [2] 8.95% | [3] -3.45% | [4] 18.1% | [5] -1.8% | [6] -16.4%

Cc1cn(C2CC(OS(C)(=O)=O)C(COC(c3ccccc3)(c3ccccc3)c3ccccc3)O2)c(=O)[nH]c1=O (stereo unspecified)
inactive: [1] 30.9% | [2] 1.95% | [3] 16.6% | [4] -15.2% | [5] -0.9% | [6] 15.3%

O=C(NCCCCCCNC(=O)Oc1ccccc1F)Oc1ccccc1F
inactive: [1] -13.6% | [2] -14.5% | [3] -6.5% | [4] -0.05% | [5] 6.4% | [6] -20.9%

Oc1c(Cl)cc(Cl)cc1C1Nc2ccccc2-n2cccc21 (stereo unspecified)
inactive: [1] -5.2% | [2] -11.8% | [3] 0.4% | [4] 8.95% | [5] 9.25% | [6] 8.2%

CC1(C)C(O)C(C)(C)C1O (stereo unspecified)
inactive: [1] 17.1% | [2] -17.6% | [3] 7.8% | [4] 6.95% | [5] 11.2% | [6] 10.2%

Nc1ccc2c(c1)-c1ccccc1C2O (stereo unspecified)
inactive: [1] -1.2% | [2] -19.1% | [3] -37.8% | [4] -60.9% | [5] -17.1% | [6] -16.4%

Cn1c(C2CCc3cc(O)ccc3C2)cccc1=O (stereo unspecified)
inactive: [1] -26.8% | [2] 13.1% | [3] -4.25% | [4] -19.6% | [5] 14.7% | [6] -4.35%

O=C1OC(=O)C2C3CCC(O3)C12 (stereo unspecified)
inactive: [1] 13.9% | [2] 7.4% | [3] 4.75% | [4] -0.8% | [5] -0.5% | [6] -5%

CN(C)c1ccc2c(SCC(=O)OCC(=O)C3(O)CCC4C5CCC6=CC(=O)C=CC6(C)C5C(O)CC43C)c3ccc(N(C)C)cc3nc2c1 (stereo unspecified)
inactive: [1] 42.6% | [2] 45.4% | [3] 57.2% | [4] 60% | [5] 42.2% | [6] 60.9%

CC(C)CC1NC(=S)N(c2ccccc2)C1=O (stereo unspecified)
inactive: [1] -11% | [2] -18.4% | [3] -13.7% | [4] -10.1% | [5] -8.05% | [6] -24.7%

COC(=O)c1cc(=O)n(C)c2ccc(OC)cc12
inactive: [1] 21.1% | [2] 10.8% | [3] -5.3% | [4] 9.75% | [5] 13.6% | [6] 20.7%

Clc1ccc2cn[nH]c2c1
inactive: [1] -50.4% | [2] -28.1% | [3] -23.2% | [4] 3.3% | [5] -18.9% | [6] -9.3%

C(CC1CCNCC1)CC1CCNCC1
inactive: [1] -39.7% | [2] -19.1% | [3] -20.3% | [4] -23.8% | [5] 12.2% | [6] -64.7%

CNC(=O)N(C)c1cc(N(C)C)nc(OC)n1
inactive: [1] -16.4% | [2] -34.6% | [3] -19.4% | [4] -9.4% | [5] -20.8% | [6] -23.4%

Cc1ccc(C2=C(c3ccc(C)cc3)CS(=O)(=O)C2)cc1
inactive: [1] 22.2% | [2] -5.55% | [3] -0.4% | [4] -6% | [5] -18.8% | [6] -26.1%

CN(C)Cc1cc(N=Nc2ccccc2)ccc1O
inactive: [1] -23.4% | [2] -12.2% | [3] -12.4% | [4] 9.4% | [5] 4.9% | [6] -19.4%

O=[N+]([O-])c1ccc2nc(/C=C(\O)c3ccccc3)c(NC34CC5CC(CC(C5)C3)C4)nc2c1
inactive: [1] 16.4% | [2] -17.5% | [3] 13.9% | [4] -39.4% | [5] -17.8% | [6] -2.35%

CCOC(=O)/C(=C(/N)C1OC(COC(c2ccccc2)(c2ccccc2)c2ccccc2)C2OC(C)(C)OC12)C1CC(=O)N(C)C1=O (stereo unspecified)
inactive: [1] -4.35% | [2] 16.1% | [3] 12.7% | [4] -27.8% | [5] -7.35% | [6] 41.5%

CN1CCN(C(=S)N(C(=O)c2ccc(Cl)cc2)c2ccccc2)CC1
inactive: [1] -49.2% | [2] -36.5% | [3] -20.6% | [4] -6.8% | [5] 4.65% | [6] -7.25%

O=C(CCl)NCCc1ccccc1
inactive: [1] 17.5% | [2] 5.6% | [3] -0.4% | [4] 12.8% | [5] 24.8% | [6] 1.1%

COC(=O)c1cc(NC(=O)Nc2ccc(Cl)cc2[N+](=O)[O-])cc(C(=O)OC)c1
inactive: [1] -21.4% | [2] -13.3% | [3] -14.1% | [4] -68.2% | [5] -2.35% | [6] -11.1%

Oc1cc(CN2CCOCC2)c(O)c(CN2CCOCC2)c1
inactive: [1] 14.7% | [2] 8.95% | [3] 21.1% | [4] 20% | [5] 7.7% | [6] 24.6%

CC(C)OC(=O)Oc1ccc(Cl)cc1
inactive: [1] 6.05% | [2] -13.1% | [3] 7.4% | [4] -46.1% | [5] -11.8% | [6] 9.8%

C/C(=N\NC(=O)c1ccncc1)c1cccc(F)c1
inactive: [1] -57% | [2] -20.9% | [3] -51.2% | [4] -48.7% | [5] -67.8% | [6] -38%

CC1CCC2C(C(=O)O[C@H]3C4C=CO[C@@H](OC5OC(CO)C(O)C(O)C5O)C4[C@@]4(CO)O[C@@H]34)=CO[C@@H](OC3OC(CO)C(O)C(O)C3O)C12 (stereo partly specified)
inactive: [1] -12.3% | [2] -32.5% | [3] -18.6% | [4] 4.2% | [5] -12.8% | [6] -11.4%

CN=C(c1ccccc1)N(O)c1ccccc1
inactive: [1] -16.1% | [2] -1.15% | [3] -8.15% | [4] -10.1% | [5] -1.65% | [6] 6.2%

CCOc1cc2c(cc1C/C=C/c1ccc(OC)cc1)OCO2
inactive: [1] 26.4% | [2] 12.6% | [3] 37.4% | [4] -0.75% | [5] 41.8% | [6] 5.05%
